Rows were chosen to be rich in hits. Some 20% of all compounds tested hit in one or more screens of this group.
Shiga inhibitor: A qHTS for Small Molecule Inhibitors of Shiga Toxin. Vero cells, Shiga toxin protein synthesis inhibition reporter. inhibition, % at 38.7 µM. 9.2% of 290,000 active. AID 2315, 2010; in the data active = inhibition mostly above about 28%, no sharp cut-off; inactive = mostly below about 43%
Pf growth 48h: Primary qHTS for delayed death inhibitors of the malarial parasite plastid, 48 hour incubation | P. falciparum luciferase growth in erythrocytes, 48 h | Potency, µM (titrated, usually from 28.7 µM), hits mostly inhibitors | 5.9% of 310,000 active
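Compounds are pin-transferred into medium, infected erythrocytes (2% hematocrit, 0.1% parasitemia final) are added, and plates sit one parasite generation at 37 C in 5% CO2. Detection reagent is then added and luminescence measured.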
HCMV antiviral: qHTS Assay for inhibitors of the human cytomegalovirus (HCMV); HFF cells, HCMV-luciferase reporter, 72 h; active compounds read low; activity change, negative = inhibition, % at 57.5 µM; 4.5% of 410,000 active; AID 1259415, 2018; in the data active = activity change below about -60%; inconclusive = no clear call, values can overlap the other calls; inactive = above about -39%
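Steps: HFFs plated, 16 h 37C; compounds added; HCMV-luciferase added to MOI 1 PFU/cell; 72 h 37C; OneGlo reagent, 5 min room temperature; luminescence read, normalized to controls.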
Pf growth 96h: Primary qHTS for delayed death inhibitors of the malarial parasite plastid, 96 hour incubation. P. falciparum luciferase reporter growth, 96 h. Potency, µM (highest dose often 28.7 µM), hits mostly inhibitors. 6.9% of 320,000 active
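P. falciparum expressing integrated firefly luciferase grown in erythrocytes (2% hematocrit, 0.05% parasitemia final) with compounds for 96 hours at 37 C, 5% CO2. Growth inhibition read as loss of luminescence after adding luciferase detection reagent.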
CHX counter: Cycloheximide Counterscreen for Small Molecule Inhibitors of Shiga Toxin; cell reporter, cycloheximide protein synthesis inhibition counterscreen; max response, %; 12% of 300,000 active; in the data active = max response mostly above about 13%, no sharp cut-off; inactive = mostly below about 14%; note: read at 38.3 µM for the half of the compounds with a filed dose
A number is an active result; . = inactive; ? = inconclusive; / = no result given; + = active, no number. Unless noted, calls come from the whole dose curve; as a rule, active = well fitted inhibition curve with a large enough effect; inconclusive = small, poorly fitted or top-dose-only effect, or another doubt; inactive = no such curve, though single readings can be large or run the other way.

SMILES	Shiga inhibitor	Pf growth 48h	HCMV antiviral	Pf growth 96h	CHX counter
O=C(OCC(=O)c1cccs1)c1ccc(NC(=O)c2ccco2)cc1	.	.	.	.	59
COc1cc(C(Nc2ccc(S(=O)(=O)N3CCC(C)CC3)cc2)C(=O)NCC2CCCO2)cc(OC)c1OC (stereo not given)	.	13µM	?	?	.
O=S(=O)(c1ccc(Cl)cc1)N1CCN=C1SCc1ccc(Cl)c(Cl)c1	.	.	.	?	.
COC(=O)c1c(C)cccc1C1CN=NC12Cc1ccccc1C2=O (stereo not given)	/	/	.	/	/
CCNC(=O)C1CCCN(C(=O)c2cc(F)cc(F)c2)CC1 (stereo not given)	/	/	-93	/	/
CC(CNC(=O)Cn1c(-c2cccs2)cc2cc(Cl)ccc21)c1ccccc1 (stereo not given)	/	/	.	/	/
CC(=O)Nc1ccc2nc(-c3ccccn3)[nH]c2c1	74.3	.	.	?	45.6
CSc1ccccc1NC(=O)Cc1ccccc1	.	.	.	.	.
Cc1cc2nc3c(=O)n(C)c(=O)n(C)c3nc2cc1N=CN(C)C	/	/	.	/	/
Cc1ccc(-c2nc(N)s[n+]2-c2ccccc2)cc1	91.0	.	.	.	80.9
O=C1c2ccccc2NC(c2ccccc2)N1Cc1ccccc1 (stereo not given)	/	/	.	/	/
Cc1ccc(C(=O)Nc2cccc(C(=O)OCc3cc(=O)n4nc(C5CC5)sc4n3)c2)cc1	/	/	.	/	/
Cc1cnc(C(=O)NCC(c2ccccc2)c2ccccc2)cn1	.	.	.	.	.
COc1ccc(C2CC(c3cccs3)=NN2c2ccc(C=O)cc2)cc1 (stereo not given)	55	.	.	.	46
Cc1csc2nc(CN3CCN(CC(=O)N(C)C)CC3)cc(=O)n12	.	.	.	.	.
CN(C)/C=C1\Oc2ccc3ccccc3c2C1=O	116	.	.	.	34
O=C(Nc1ccc(Cl)cn1)c1cccnc1	.	.	.	/	15
O=C(N/N=C/c1ccc(O)cc1O)c1ccncc1	.	?	.	12µM	.
COc1cc(-c2nc(Cn3nnc(C(=O)Nc4ccccc4)c3C)c(C)o2)cc(OC)c1OC	/	/	.	/	/
Nc1ccccc1SCC(=O)Nc1ccc2c(c1)OCCO2	87	.	.	.	37
CCCCc1nc(S(=O)(=O)c2ccc(Cl)cc2)c(N2CCOCC2)o1	34	.	.	.	27
CCc1nnc(NC(=O)c2ccc(S(=O)(=O)N3CCCC(C)C3)cc2)s1 (stereo not given)	.	.	.	.	.
Cc1cccc(Oc2ccc(NC(=O)c3ccccc3C(=O)O)cc2)c1C	.	.	.	.	.
CC(C)n1nnnc1SCC(=O)c1ccc2c(c1)OCCO2	42	.	.	.	36
CCOc1ccc(/C=C(\C#N)c2nc(-c3cc4ccccc4oc3=O)cs2)c(OCC)c1	/	/	.	/	/
SMILES	Shiga inhibitor	Pf growth 48h	HCMV antiviral	Pf growth 96h	CHX counter
CCOC(=O)C1=C(C(=O)OCC)N(CC2CCCCC2)CCC1=O	/	/	.	/	/
COC(=O)c1ccc(COc2ccc(C(C)(C)C)cc2)o1	145	.	.	?	90
Fc1ccc(N2CCN(C3=Nc4cccc5cccc3c45)CC2)cc1	74	.	.	?	24
CCOC(=O)C1CCN(S(=O)(=O)c2ccc(OC)c(C(=O)N3CCCCCC3)c2)CC1	.	.	.	.	.
CCN(CC)CCN(C(=O)C1=COCCO1)c1nc2ccc(C)cc2s1	35	.	.	.	18
CCN(CC)CCCNC(=O)c1cn(CC)c2cc(N3CCN(C(=O)c4ccco4)CC3)c(F)cc2c1=O	.	7.38µM	.	?	.
CC(=O)c1ccc(NC(=O)C2CCCNC2=O)cc1 (stereo not given)	.	.	.	5.2µM	.
COc1ccc(-c2cc(C(=O)OCC(=O)c3c(N)n(C)c(=O)n(C)c3=O)c3ccccc3n2)cc1	.	.	.	.	.
Cc1ccc(N=Nc2c(C)[nH]n(-c3ccccc3)c2=O)cc1Br	.	.	.	.	.
CCn1cc(C(=O)Nc2ncccc2O)c(=O)c2cc(F)c(N3CCN(C(=O)c4ccco4)CC3)cc21	.	?	.	4.65µM	.
O=C(CSc1nc2ccccc2c(=O)n1-c1ccc(F)cc1)Nc1ccc(N2CCOCC2)cc1	.	.	?	?	.
CC(=O)Nc1cccc(-c2nc3ccccc3n2C(C(=O)NC(C)(C)C)C2CC2)c1 (stereo not given)	/	/	.	/	/
O=C(Nc1ccccc1)c1cc2ccc3ccccc3c2s1	92	.	.	.	47
COc1ccc(C(c2sc3nc(C)nn3c2O)N2CCC(O)CC2)cc1OC (stereo not given)	.	.	.	.	.
CN(C)CCCN1c2ccccc2Sc2ccc(C(F)(F)F)cc21	.	?	?	15µM	.
Cc1ccc(CC(=O)Nc2ccc(C(=O)N3CCOCC3)cc2)cc1	.	.	/	.	.
CC1CCCCC12NC(=O)N(CC(=O)OCc1ccc(Br)cc1)C2=O (stereo not given)	/	?	+	.	/
Cn1cc(CN(C(=O)Nc2ccc(Cl)c(Cl)c2)C2CCCCC2)c2ccccc21	/	/	.	/	/
CCOc1ncccc1C(=O)OCC(=O)Nc1ccc2c(c1)OCCO2	/	.	.	.	/
CCN(CC)S(=O)(=O)c1ccc2oc(Nc3ccc(OC)cc3)nc2c1	.	?	.	?	.
O=[N+]([O-])c1ccccc1C=NN1CCCCCC1	/	/	.	/	/
O=C1CCC(C(=O)N2CCCC2)CN1Cc1cccc(C(F)(F)F)c1 (stereo not given)	.	.	.	.	.
CCOc1ccccc1C(C(=O)NC1CCCC1)N(Cc1ccco1)C(=O)CNC(=O)c1ccco1 (stereo not given)	.	8.3µM	.	?	12
Cc1[nH]c(=O)c(S(=O)(=O)c2ccccc2)c(C)c1Cl	.	.	.	.	.
CC1CCc2c(sc(NC(=O)CSc3nc4c(c(C(F)(F)F)n3)CCc3ccccc3-4)c2C(N)=O)C1 (stereo not given)	.	.	.	?	.
SMILES	Shiga inhibitor	Pf growth 48h	HCMV antiviral	Pf growth 96h	CHX counter
Cc1cc2c3c([nH]c2cc1S(=O)(=O)N1CCC2(CC1)OCCO2)CCCC3=O	.	?	?	?	.
COc1ccc(C2NN=C(c3ccc(C)cc3)S2)cc1 (stereo not given)	106	.	.	.	57
Cc1nc(NC(C)c2ccccc2)c2oc3ccccc3c2n1 (stereo not given)	.	?	-65	?	.
Cc1nc2cc(-c3ccccc3)nn2c(C)c1CCC(=O)NCc1ccco1	68	/	.	?	39
COc1ccc([C@@H]2[C@@H]3C(=O)N(C(C)(C)C)C(=O)[C@@H]3[C@]3(C)C(=O)N(c4ccc(C(F)(F)F)cc4)C(=O)N23)cc1	24	?	.	?	21
COc1ccc2c(c1)c(C)cc[n+]2Cc1ccccc1	.	?	-85.3	.	.
COc1ccc(NC(=O)c2cc(=O)c3ccccc3o2)cn1	.	.	.	?	.
CCc1ccc(OCC(=O)N2CCc3ccccc32)cc1	96	.	.	.	35
CCOC(=O)c1cc(-c2ccc3c(c2)OCCO3)nc2c1c(C)nn2CCC#N	.	9.28µM	.	/	.
COc1cccc(CN2CCN(C(c3ccccc3)c3ccccc3)CC2)c1O	.	?	.	0.41µM	.

Source: PubChem
